Data on 19 compounds can be found in PubChem BioAssay (Tox21).

Inconclusive results are not listed. Active and inactive are the calls of the source. Unless noted, the call rests on the fitted dose curve; in most records, active means well fitted curve in the direction sought with a large enough effect in the repeat runs; inconclusive means weak or mixed curves; inactive means no such curve, though single readings can be large; an effect the other way counts as inactive or inconclusive.

Test [1] can be described thus: qHTS assay for small molecules that induce genotoxicity in human embryonic kidney cells expressing luciferase-tagged ATAD5 (AID 651632). Further: nearly all actives have a fitted effect of over 15% in size. Put shortly: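 Increased luciferase signal from ATAD5-tagged reporter cells indicates DNA-damage-driven ATAD5 induction. HEK293T cells are treated for 16 hr at 37C before detection with Amplite.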
Test [2] in a line: qHTS assay for small molecule agonists of the p53 signaling pathway - cell viability (AID 651633; calls by dose curve; further: nearly all actives have a fitted effect of over 30% in size; further: potency means the concentration at half of the fitted maximal effect). Put shortly: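 Viability counter-read: CellTiter-Glo luminescence (30 min, room temperature) in the same p53RE-bla plates. These plates had been exposed to compounds for 16 h at 37 C.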
Test [3] is described as follows: qHTS assay for small molecules that induce genotoxicity in human embryonic kidney cells expressing luciferase-tagged ATAD5 - cell viability (AID 651634; calls by dose curve; further: nearly all actives have a fitted effect of over 25% in size; further: potency means the concentration at half of the fitted maximal effect). The essentials: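 Cytotoxicity counterscreen in HEK293T cells bearing an ATAD5-luciferase reporter: live-cell protease activity measured by CellTiter-Fluor fluorescence after 15.5 hr compound exposure.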
Test [4] can be described thus: qHTS assay for small molecule disruptors of the mitochondrial membrane potential - cell viability (AID 720634; calls by dose curve; further: nearly all actives have a fitted effect of over 20% in size; further: potency means the concentration at half of the fitted maximal effect). Put shortly:
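After overnight attachment at 37 C, HepG2 cells received compound or DMSO vehicle for 1 hr. Viability is then taken from ATP-driven luminescence following a 30 min room-temperature CellTiter-Glo step.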

A short description of test [5]: qHTS assay for small molecule disruptors of the mitochondrial membrane potential (AID 720635). Further: potency means the concentration at half of the fitted maximal effect. Put shortly:
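Mitochondrial membrane potential tracked with Mito-MPS dye, red aggregates (ex 540/em 590 nm) against green monomers (ex 490/em 535 nm). Compound treatment 1 hr at 37C, dye 30 min in HepG2.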

The nature of test [6]: qHTS assay to test for compound auto fluorescence at 590 nm (red) in HepG2 cells (AID 720674). The essentials:
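1 hr compound incubation on HepG2 cells, 37 C, 5% CO2; plate read ex 540 nm / em 590 nm; intensities reported as Rose Bengal sodium equivalents.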

Test [7] can be described thus: qHTS assay to test for compound auto fluorescence at 535 nm (green) in HepG2 cells (AID 720675).
A short description of test [8]: qHTS assay to test for compound auto fluorescence at 460 nm (blue) in HEK293 cells (AID 720678). The essentials:
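HEK293, 2,000 cells/well, 10% dialyzed FBS; attach 4-5 hr 37C; pin compound or DMSO; o/n 37C/5% CO2; fluorescence 405/460 nm; triamterene-equivalent units.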

Test [9] in a line: qHTS assay to test for compound auto fluorescence at 590 nm (red) in HEK293 cells (AID 720679). Put shortly:
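Intensity at 540nm excitation and 590nm emission is reported as Rose Bengal sodium-equivalent autofluorescence. Measurements followed overnight exposure (37C, 5% CO2) of HEK293 cells, 2,000 per well, to 23 nL compound.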

Regarding `C[C@H](CSC(=O)c1ccccc1)C(=O)N1C[C@@H](Sc2ccccc2)C[C@H]1C(=O)O`, the Potency entry in test [1], in [2], in test [3], in test [4], in test [5] and in test [6] was “inactive” in each case. The Potency entry in test [7], in [8] and in test [9] was “inactive” each time.
For `CCCCc1cc2c(=O)c(C(=O)OC)c[nH]c2cc1OCc1ccccc1`, the Potency result in test [1], in test [2], in test [3], in test [4], in test [5] and in test [6] was “inactive” in each case. Moreover, the Potency entry in test [7], in test [8] and in test [9] was “inactive” throughout.
With `CCCCC(O)c1ccccc1` (stereo unspecified), the Potency entry in test [1], in [3], in test [4], in test [5], in test [6] and in test [7] was “inactive” throughout. For the same compound, the Potency entry in [8] and in [9] was “inactive” each time. Further, the Potency in test [2] is 26.6 µM (active).
For the compound `CC(C)(C)NCC(O)CSc1nc(-c2ccc(C(N)=O)s2)cs1` (stereo unspecified), the Potency entry in test [1], in test [2], in test [3], in test [4], in [6] and in test [7] was “inactive” in each case. Also, the Potency entry in [8] and in [9] was “inactive” throughout. The Potency in [5] was 13.3 µM (active).
On to `FCOC(C(F)(F)F)C(F)(F)F`, for which the Potency result in test [1], in test [2], in [3], in test [4], in [5] and in test [6] was “inactive” each time. Also, the Potency result in test [7], in test [8] and in test [9] was “inactive” in each case.
For the compound `O=[N+]([O-])c1c(Cl)cccc1-c1c[nH]cc1Cl`, the Potency result in test [1], in test [3], in test [6], in test [7], in test [8] and in test [9] was “inactive” throughout. Besides, the Potency was 33.5 µM (active) in test [2], 10.6 µM (active) in test [4] and 2.98 µM (active) in [5].
Regarding `NC(N)=NCC1COc2ccccc2O1` (stereo unspecified), the Potency result in [1], in test [2], in test [3], in test [4], in test [5] and in test [6] was “inactive” each time. Moreover, the Potency entry in test [7], in test [8] and in test [9] was “inactive” each time.
As for `COc1ccc2cc([C@H](C)CO)ccc2c1`, the Potency entry in test [1], in test [2], in test [3], in test [4], in [5] and in [6] was “inactive” in each case. Further, the Potency result in [7], in test [8] and in [9] was “inactive” throughout.
Take `CN(CCO)CC(O)Cn1cnc2c1c(=O)n(C)c(=O)n2C` (stereo unspecified) (tested in a mixture with another compound): the Potency result in [1], in test [2], in [3], in test [4], in [5] and in [6] was “inactive” throughout. The Potency result in test [7], in test [8] and in [9] was “inactive” each time.
For `C=C1/C(=C\C=C2/CCC[C@]3(C)[C@@H]([C@H](C)OCCC(C)(C)O)CC[C@@H]23)C[C@@H](O)C[C@@H]1O`, the Potency result in test [1], in [2], in [3], in test [4], in [5] and in test [6] was “inactive” in each case. In addition, the Potency result in test [7], in [8] and in test [9] was “inactive” in each case.
With `COc1ccc(C(=O)Nc2ccccc2CCC2CCCCN2C)cc1` (stereo unspecified), the Potency result in test [1], in [2], in [3], in [4], in test [5] and in [6] was “inactive” in each case. Besides, the Potency result in test [7], in test [8] and in [9] was “inactive” in each case.
For `CCCC(=O)Nc1c(I)cc(I)c(CC(CC)C(=O)O)c1I` (stereo unspecified), the Potency result in test [1], in [2], in test [3], in [4], in test [5] and in [6] was “inactive” throughout. The Potency entry in [7], in [8] and in [9] was “inactive” throughout.
Turning to `COCC(=O)Nc1cc(Sc2ccccc2)ccc1N=C(NC(=O)OC)NC(=O)OC`, the Potency entry in [1], in test [2], in [4], in test [5], in [6] and in test [7] was “inactive” throughout. Also, the Potency entry in [8] and in test [9] was “inactive” in each case. In [3], the Potency is 4.22 µM (active).
Take `CC1CS(=O)(=O)CCN1/N=C/c1ccc([N+](=O)[O-])o1` (stereo unspecified): the Potency entry in [1], in [2], in [3], in test [4], in [5] and in test [6] was “inactive” throughout. Also, the Potency result in [7], in test [8] and in [9] was “inactive” each time.
On to `CN=C(NC)NCc1ccccc1`, for which the Potency result in test [1], in test [2], in test [3], in [4], in [5] and in test [6] was “inactive” throughout. The Potency result in test [7], in test [8] and in test [9] was “inactive” in each case.
Turning to `C[C@H](CCCC(C)(C)O)[C@H]1CC[C@H]2[C@@H]3CC=C4C[C@@H](O)CC[C@]4(C)[C@H]3CC[C@]12C`, the Potency entry in [1], in [2], in test [3], in test [4], in [5] and in test [6] was “inactive” in each case. The Potency result in test [7], in test [8] and in test [9] was “inactive” in each case.
As for `CC(C)C(=O)OCC(=O)[C@@]12O[C@H](C3CCCCC3)O[C@@H]1C[C@H]1[C@@H]3CCC4=CC(=O)C=C[C@]4(C)[C@H]3[C@@H](O)C[C@@]12C`, the Potency result in test [1], in test [2], in test [3], in [4], in test [6] and in test [7] was “inactive” throughout. For the same compound, the Potency entry in [8] and in [9] was “inactive” throughout. The Potency in test [5] was 7.84 µM (active).
For `C=C1CC[C@H](O)CC1=C/C=C1\CCC[C@]2(C)[C@@H]([C@H](C)CCCC(C)(C)O)CC[C@@H]12`, the Potency result in test [1], in test [4], in [6], in test [7], in [8] and in test [9] was “inactive” in each case. Also, the Potency was 11.9 µM (active) in test [2], 13.3 µM (active) in test [3] and 5.31 µM (active) in test [5].
Regarding `CC(=O)OC[C@H]1O[C@@H](O[C@H]2[C@H](O)[C@@H](OC(=O)c3ccccc3C(=O)O)[C@H](O)O[C@@H]2COC(C)=O)[C@H](O)[C@@H](OC(=O)c2ccccc2C(=O)O)[C@@H]1O`, the Potency result in test [1], in [2], in test [3], in test [4], in test [5] and in [6] was “inactive” in each case. The Potency result in [7], in test [8] and in test [9] was “inactive” each time.
